Data from PubChem BioAssay (EPA / NIEHS).
Where “and” joins values, the source holds several entries; their conditions need not be identical. Identical values can stand only once. Records with an inconclusive call do not appear. Calls of active or inactive are those of the source. How the source made its calls, unless noted: active means hit-call score of the fitted dose curve at least 0.9, where 1 is the maximum; inconclusive means response in the unintended direction; inactive means score below 0.9.

Assays:
[1] = Tanguay_ZF_120hpf_NC_legacy: (Legacy) Oregon State University Tanguay Lab 120 Hour Post-fertilization zebrafish Assay for Notochord and Tail Malformation (AID 2283656)
Outline: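 Dechorionated Tropical 5D wild-type zebrafish embryos, one per well from 6 hpf, statically exposed to 120 hpf at 28C in 0.64% DMSO final. Notochord distortion scored present/absent by brightfield; dead embryos excluded.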

[2] = read-out: ABC Transporter (ABCB1), ABCB1 (gene 5243); experiment: CLD_ABCB1_6hr: CellzDirect (CLD) Gene Expression Assay for ABC Transporter (ABCB1) at 6 hours (AID 2283659);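 further: hits raise ABCB1 transcript above the DMSO vehicle baseline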
Outline: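 Primary human hepatocytes (two donor preparations) dosed daily for two days with chemicals at multiple concentrations, 0.2% DMSO vehicle; harvested 6 h post-dose. ABCB1 mRNA induction quantified by qNPA chemiluminescence; gain-of-signal fitted versus DMSO.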

[3] = system: Thyroperoxidase (TPO), gene 54314; experiment: CCTE_Simmons_AUR_rTPO: CCTE's Amplex UltraRed Assay for Thyroperoxidase (TPO) Inhibition, Simmons Lab (AID 2283662);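 on AC50: potency for loss of signal meaning inhibition of peroxidase activity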
Outline: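 Rat thyroid microsomes (5 ug protein) were incubated with test compound (8 concentrations, 5 nM–87.5 uM final, 0.5% DMSO), 25 uM Amplex UltraRed and 300 uM H2O2 in 200 mM phosphate buffer for 30 min at 37C in the dark; fluorescence read at 544/590 nm.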

[4] = CCTE_Simmons_CellTiterGLO_HEK293T: Viability Assessment in CCTE's Assays for Thyroperoxidase (TPO) Inhibition, Simmons Lab (AID 2283665);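 further: cells exposed to compound for 24 h before readout; actives reduce ATP signal below DMSO vehicle meaning cytotoxicity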
Outline: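 HEK293T, 10 000 cells/well, DMEM + 1% FBS; 8-pt titration 5 nM–87.5 uM [final], 0.5% DMSO; 24 hr, 37C, 5% CO2; CellTiter-Glo luminescence; n=3 biological replicates.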

[5] = Tanguay_ZF_120hpf_TR_legacy: (Legacy) Oregon State University Tanguay Lab 120 Hour Post-fertilization zebrafish Assay for Touch Response (AID 2283667)
Outline: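 Tropical 5D wild-type zebrafish embryos statically exposed to 120 hpf at 28°C, sealed and dark-covered, 0.64% DMSO final; touch response scored as present/absent by brightfield microscopy at 120 hpf. Trimethyltin chloride 5 uM positive control; dead embryos not scored.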

[6] = read-out: organic anion transporter (SLCO1B1), SLCO1B1 (gene 10599); experiment: CLD_SLCO1B1_6hr: CellzDirect (CLD) Gene Expression Assay for organic anion transporter (SLCO1B1) at 6 hours (AID 2283668);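 further: active means mRNA induction above DMSO baseline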
Outline: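 Primary human hepatocytes dosed daily with test chemicals (multiple concentrations) in 0.2% DMSO vehicle; harvested at 6 h. SLCO1B1 mRNA quantified by qNPA chemiluminescence, fitted as gain-of-signal versus DMSO; cytotoxicity from phase-contrast morphology flagged alongside.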

[7] = read-out: xenobiotic metabolism (CYP1A1), CYP1A1 (gene 1543); experiment: CLD_CYP1A1_24hr: CellzDirect (CLD) Gene Expression Assay for xenobiotic metabolism (CYP1A1) at 24 hours (AID 2283673);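 further: CYP1A1 mRNA level by quantitative nuclease protection with chemiluminescence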
Outline: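 Primary human hepatocytes dosed daily with fresh solutions in 0.2% DMSO vehicle. mRNA measured at 24 h by quantitative nuclease protection assay with chemiluminescence; gain-of-signal fit versus DMSO, with morphology-based cytotoxicity flags.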

[8] = read-out: ABC Transporter (ABCB11), ABCB11 (gene 8647); experiment: CLD_ABCB11_6hr: CellzDirect (CLD) Gene Expression Assay for ABC Transporter (ABCB11) at 6 hours (AID 2283675);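 further: hits raise ABCB11 mRNA level so AC50 marks induction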
Outline: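 Human primary hepatocytes (two donor preparations) given fresh chemical daily at multiple concentrations, vehicle 0.2% DMSO. ABCB11 mRNA induction measured 6 h after dosing by qNPA chemiluminescence versus DMSO; cytotoxicity annotated from morphology.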

[9] = CCTE_Padilla_ZF_144hpf_TERATOSCORE: (Legacy) CCTE's 144 Hour Post-fertilization zebrafish Assay Teratoscore, Padilla Lab (AID 2283679; active means hit-call score of the fitted dose curve at least 0.9, where 1 is the maximum; inactive means score below 0.9;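 on AC50: zebrafish embryos with chorions exposed by immersion from 6-8 hpf to 5 dpf with daily renewal; teratogenicity score from eye scoring of death hatching and malformations at 144 hpf; higher score means more developmental defects relative to DMSO baseline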)
Outline: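 Larvae scored by eye at 144 hpf for death, hatching and malformations after a day in clean Hanks'. Before that, daily-renewed exposure at 80 uM (0.4% DMSO, 26C) from roughly 6-8 hpf through 5 dpf, 4 embryos per chemical.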

[10] = CLD_ACTIN_24hr: CellzDirect (CLD) Gene Expression Assay for Baseline Control (Actin) at 24 hours (AID 2283670)
Outline: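 Primary human hepatocytes dosed over multiple concentrations with 0.2% DMSO vehicle; actin mRNA measured at 24 h by qNPA chemiluminescence. Background control endpoint, fitted as gain of signal versus DMSO.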

[11] = CLD_ACTIN_6hr: CellzDirect (CLD) Gene Expression Assay for Baseline Control (Actin) at 6 hours (AID 2283676);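 further: active means increased actin mRNA relative to DMSO vehicle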
Outline: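 Primary human hepatocytes dosed with fresh chemical solutions (vehicle 0.2% DMSO), harvested at 6 h. Actin mRNA quantified by quantitative nuclease protection assay with chemiluminescent read-out, as background control relative to DMSO.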

[12] = read-out: Cytochrome P450 3A4 (Homo sapiens) (UniProt P08684); experiment: CLD_CYP3A4_6hr: CellzDirect (CLD) Gene Expression Assay for xenobiotic metabolism (CYP3A4) at 6 hours (AID 2283680)
Outline: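 Primary human hepatocytes (two donor preparations) dosed; CYP3A4 mRNA harvested at 6 h and quantified by qNPA chemiluminescence. Gain of signal fitted against 0.2% DMSO vehicle; cytotoxicity flagged by phase-contrast morphology.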

[13] = read-out: Cytochrome P450 2C19 (Homo sapiens) (UniProt P33261); experiment: CLD_CYP2C19_6hr: CellzDirect (CLD) Gene Expression Assay for xenobiotic metabolism (CYP2C19) at 6 hours (AID 2283678)
Outline: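 Primary human hepatocytes from two donor preparations were dosed daily, with 0.2% DMSO as vehicle, and harvested 6 h after dosing. CYP2C19 mRNA induction was measured by qNPA chemiluminescence and fitted as gain of signal against DMSO.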

[14] = read-out: xenobiotic metabolism (CYP1A2), CYP1A2 (gene 1544); experiment: CLD_CYP1A2_6hr: CellzDirect (CLD) Gene Expression Assay for xenobiotic metabolism (CYP1A2) at 6 hours (AID 2283663)
Outline: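 Primary human hepatocytes from two donor preparations, dosed daily with multiple concentrations in 0.2% DMSO and harvested at 6 h. CYP1A2 mRNA induction measured by chemiluminescent qNPA, gain of signal fitted against DMSO; cytotoxicity flagged morphologically.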

Chain of Cytochrome P450 2C19 (Homo sapiens) (P33261 whole entry, looked up): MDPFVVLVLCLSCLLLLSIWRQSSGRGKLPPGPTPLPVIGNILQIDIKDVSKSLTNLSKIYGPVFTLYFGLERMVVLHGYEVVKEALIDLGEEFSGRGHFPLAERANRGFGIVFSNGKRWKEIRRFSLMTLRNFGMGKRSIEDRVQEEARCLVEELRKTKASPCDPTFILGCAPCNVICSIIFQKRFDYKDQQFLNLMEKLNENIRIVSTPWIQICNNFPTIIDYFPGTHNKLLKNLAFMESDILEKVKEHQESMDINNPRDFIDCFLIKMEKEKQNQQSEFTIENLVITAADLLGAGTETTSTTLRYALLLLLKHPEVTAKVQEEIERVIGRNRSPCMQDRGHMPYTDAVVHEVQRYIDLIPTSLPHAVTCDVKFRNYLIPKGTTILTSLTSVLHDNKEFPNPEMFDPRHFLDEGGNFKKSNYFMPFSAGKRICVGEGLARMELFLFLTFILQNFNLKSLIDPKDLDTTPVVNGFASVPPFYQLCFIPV
Chain of Cytochrome P450 3A4 (Homo sapiens) (P08684 whole entry, looked up): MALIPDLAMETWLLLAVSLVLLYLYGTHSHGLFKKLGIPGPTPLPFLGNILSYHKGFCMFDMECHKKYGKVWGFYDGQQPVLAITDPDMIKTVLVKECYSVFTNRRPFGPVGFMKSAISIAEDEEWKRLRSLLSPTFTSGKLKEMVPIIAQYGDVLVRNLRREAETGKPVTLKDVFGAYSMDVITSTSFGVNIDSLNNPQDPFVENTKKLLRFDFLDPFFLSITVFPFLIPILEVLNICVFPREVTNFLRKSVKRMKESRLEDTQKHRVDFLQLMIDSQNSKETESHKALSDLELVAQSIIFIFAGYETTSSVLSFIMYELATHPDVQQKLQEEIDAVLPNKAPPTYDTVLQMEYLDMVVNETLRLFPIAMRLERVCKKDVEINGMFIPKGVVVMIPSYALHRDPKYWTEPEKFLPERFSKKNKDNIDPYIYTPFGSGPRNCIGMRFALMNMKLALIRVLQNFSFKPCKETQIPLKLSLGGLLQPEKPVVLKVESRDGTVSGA

SMILES | outcome [1] | outcome [2] | AC50 [3] | AC50 [4] | outcome [5] | outcome [6] | outcome [7] | outcome [8] | AC50 [9] | outcome [10] | outcome [11] | outcome [12] | AC50 [7] | outcome [13] | outcome [9] | AC50 [12] | outcome [3] | AC50 [5] | outcome [14]
C=CCC1=C(C)[C@@H](OC(=O)[C@@H]2[C@@H](C=C(C)C)C2(C)C)CC1=O | inactive | inactive | 54 µM (active) | 42.5 µM (active) | inactive | inactive | inactive | inactive | 3.51 µM (active) |  |  |  |  |  |  |  |  |  | 
C=CCC1=C(C)C(OC(=O)C2C(C=C(C)C)C2(C)C)CC1=O (stereo not given) | inactive | inactive | 33.6 µM (active) | 54.1 µM (active) | inactive | inactive | inactive |  | 1.54 µM (active) and 8.75 µM (active) | inactive | inactive | inactive |  |  |  |  |  |  | 
CCNc1nc(Cl)nc(NC(C)C)n1 | inactive | inactive |  |  | inactive | inactive |  |  |  | inactive |  |  | 4.27 µM (active) | inactive | inactive | 20 µM (active) |  |  | 
CN(C)C(=S)SSC(=S)N(C)C | inactive | inactive |  | 40.2 µM (active) |  | inactive |  | inactive | 0.0128 µM (active) | inactive | inactive |  | 35 µM (active) |  |  |  | inactive | 3.26 µM (active) | 
COC(=O)c1ccccc1C(=O)OC | inactive | inactive |  |  | inactive | inactive | inactive | inactive |  | inactive | inactive |  |  | inactive | inactive |  |  |  | inactive
N#Cc1cc(Br)c(O)c(Br)c1 | inactive | inactive |  |  | inactive | inactive |  | inactive | 15.3 µM (active) | inactive | inactive |  | 20 µM (active) |  |  |  |  |  | 
